# Assay outcomes: PubChem, National Center for Advancing Translational Sciences (NCATS)
# The list is not random: actives were taken first. Their share in the collection is about 9%.
# ALOX12 inh = blocks human arachidonate 12S-lipoxygenase; 580,000 compounds, 1.1% hits; Potency, µM (series often up to 108 µM), actives largely listed as inhibitors; purified 12hLO, xylenol orange hydroperoxide absorbance; P18054; AID 1671190
#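 Hydroperoxide product was detected by ferrous iron/xylenol orange as the 573 to 405 nm absorbance ratio. Arachidonic acid at 40 uM (final) was turned over for 30 min at room temperature by 150 nM human 12hLO, pH 7.0 Hepes buffer, after 15 min compound preincubation.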
# JMJD2A Tudor inh = inhibitors of human JMJD2A Tudor domain; O75164; AlphaScreen JMJD2A-Tudor / H3K4me3 peptide binding; Potency, µM (doses to about 114 µM), usual class: inhibitors; 390,000 compounds, 4.4% hits; also: nearly all actives have a fitted effect of over 50% in size
# BAZ2B block = inhibitors of human BAZ2B bromodomain | Q9UIF8 | AlphaScreen BAZ2B-H3K14Ac peptide displacement | Potency, µM (series often up to 114 µM), most hits filed as inhibitors | 360,000 compounds, 4.4% hits; also: nearly all actives have a fitted effect of over 60% in size
#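 Complex of BAZ2B and biotin-H3K14Ac (50 nM apiece) forms over 30 min at RT, then faces library compounds up to 110 uM for another 30 min; AlphaScreen beads added, 20 min dark incubation, luminescence read.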
# G9a inh = blocks human histone lysine methyltransferase G9a. Q96KQ7. G9a H3K9 monomethylation, AlphaScreen, 2 h. Potency, µM (top dose mostly 102 µM), usual class: inhibitors. 350,000 compounds, 8.8% hits; also: nearly all actives have a fitted effect of over 75% in size
# Target sequence (Q96KQ7 913-1193 limits assumed): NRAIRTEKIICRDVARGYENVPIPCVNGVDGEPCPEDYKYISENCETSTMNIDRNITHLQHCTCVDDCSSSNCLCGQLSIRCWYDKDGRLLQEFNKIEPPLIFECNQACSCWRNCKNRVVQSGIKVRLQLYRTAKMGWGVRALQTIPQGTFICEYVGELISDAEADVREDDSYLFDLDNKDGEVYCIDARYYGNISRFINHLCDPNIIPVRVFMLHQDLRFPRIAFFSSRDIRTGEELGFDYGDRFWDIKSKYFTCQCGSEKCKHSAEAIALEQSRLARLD
#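 Chemiluminescent proximity detection of H3K9 monomethylation, read after 10 min bead incubation in the dark. Reaction: 20 nM G9a, 500 nM biotin-H3K9 peptide, 20 uM SAM cofactor, 2 h, room temperature, following 15 min enzyme-compound preincubation.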
# HP1b binding inh = HP1-beta chromodomain-methylated histone interaction inhibition. P83916. AlphaScreen HP1-beta / biotin-H3K9me3 peptide binding. Potency, µM (top dose mostly 114 µM), hits mostly inhibitors. 390,000 compounds, 0.56% hits; also: nearly all actives have a fitted effect of over 70% in size
# Target sequence (P83916 whole entry, looked up): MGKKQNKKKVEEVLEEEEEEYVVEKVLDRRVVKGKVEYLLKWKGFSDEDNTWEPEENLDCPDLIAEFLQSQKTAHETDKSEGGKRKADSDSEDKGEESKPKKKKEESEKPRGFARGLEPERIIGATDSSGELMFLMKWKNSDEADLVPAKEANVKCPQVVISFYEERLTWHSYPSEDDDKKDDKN
#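 Compound inhibition of the preformed complex between 50 nM HP1-beta and 50 nM biotinylated H3K9me3 peptide was read by AlphaScreen. Buffer was PBS pH 7.4 with 0.01% Tween-20. Incubations ran 30 min at room temperature, with 10 ug/mL donor/acceptor beads.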
# PLK1 PBD block = PLK1 (human) polo-box domain binding inhibition. Plk1 PBD binding of FITC phosphopeptide, fluorescence polarization. Potency, µM, most hits filed as inhibitors. 360,000 compounds, 2.8% hits. AID 720504; also: series mostly up to about 57 µM; nearly all actives have a fitted effect of over 65% in size
# Hits are given with their value; 0 = inactive; ? = inconclusive; - = no result shown; [ ] = remark or other dose. Calls follow the shape of the dose curve; as a rule, active = well fitted curve in the direction sought with a large enough effect; inconclusive = small, poorly fitted or top-dose-only effect, or another doubt; inactive = no such curve, though single readings can be large; an effect the other way counts as inactive or inconclusive.
SMILES,ALOX12 inh,JMJD2A Tudor inh,BAZ2B block,G9a inh,HP1b binding inh,PLK1 PBD block
Cc1ccc(N(Cc2ccccc2)C(=O)c2ccc(F)c(S(=O)(=O)N3CCOCC3)c2)cc1,0,0,0,45µM,0,0
CCCOc1ccc(CCC(=O)N/N=C/c2ccncc2)cc1,0,0[11.4 µM],0,0,0,24µM
COc1ccc(C(OCC(O)CNCCc2ccccc2)c2ccc(OC)cc2)cc1 (stereo not drawn),?,3.5µM,32µM,0[0.501 µM],?,0
Cc1cccc(OC[C@H]2C[C@@H](NC(=O)C3CCCC3)[C@H](O)[C@@H]2O)n1,0,-,-,-,-,-
COc1cc(OC)cc(C(=O)NNC(=O)c2ccc3ccccc3n2)c1,0,0,0,0,0,0
c1ccc(Cc2ccc(OCCN3CCOCC3)cc2)cc1,0,0,0,0,0,0
CSc1nc2ncnc(N)c2[nH]1,?,79µM,0,45µM,0,0
O=[N+]([O-])c1ccc(C2=NN(CCO)C(=Nc3ccc(OC(F)(F)F)cc3)SC2)cc1,0,?,?,15.8µM,?,0
O=C1C(O)=C(O)C(=O)c2ccccc21,?,56µM,-,-,?,0
O=C(COc1ccccc1)Nc1ccc2c(c1)Cc1cc(NC(=O)COc3ccccc3)ccc1-2,0,0,0,0,0,0
CCOC(=O)c1c(-c2ccc(C)o2)csc1NC(=O)CN1CCC(C(N)=O)CC1,0,0,?,45µM,?,0
COc1ccc2[nH]c3c(=O)n(CCCCC(=O)NCCC(C)C)c(=S)[nH]c3c2c1,0,?,0,0,0,12µM
COc1ccc(OC)c(CNC(=O)c2ccc3c(c2)c(C)c(C)n3C)c1,0,?,35µM,?,0,-
Cc1cc(C)c(COc2ccc(/C=N/n3c(C)n[nH]c3=S)cc2)c(C)c1,?,79.4µM,?,?,?,?
Cc1ccc(NS(=O)(=O)c2cccc3nsnc23)cc1C,?,0,?,0,0,0
Cc1nn(C)c(C)c1CCC(=O)N1CCCOCCNC(=O)CC1,0,-,-,-,-,-
O=C(O)c1ccccc1OCc1nc2ccccc2s1,0,0,0,0,0,0
COc1ccc(Nc2nc(-c3cccs3)cs2)c(OC)c1,?,2.51µM,31.6µM,11.2µM,50.1µM,0
Cc1cccn2c(=O)c3cc(C#N)c(=N)n(CCN4CCOCC4)c3nc12,-,0[11.4 µM],50.1µM,0,0,0
CCc1nc2c(OCc3ccc(C(F)(F)F)cc3)cccn2c1N(C)C(=O)C1CC1,?,-,-,-,-,0
O=C(O)c1cccc(S(=O)(=O)NNc2ccccc2C(F)(F)F)c1,15.8µM,7.94µM,50.1µM,1.41µM,0,0
Cc1sc2ncnc(SCC(=O)N(C(C)C)C(C)C)c2c1C,0,0,0,-,0,0
O=C1CC(c2ccccc2)Oc2cc(O)cc(O)c21 (stereo not drawn),?,0,0,0[12.7 µM],0,0
Cc1n[nH]c(=O)c2c(NC(=O)CSc3ncccn3)oc(C)c12,0,0,0,50µM,0,0
CCOc1ccccc1NC(=O)c1cc2cc(OC)ccc2oc1=O,0,-,-,-,-,-
SMILES,ALOX12 inh,JMJD2A Tudor inh,BAZ2B block,G9a inh,HP1b binding inh,PLK1 PBD block
Cc1ccc(-c2nc3cccnc3s2)cc1NS(=O)(=O)c1ccc2c(c1)OCCO2,0,0,0,0,0,0
CCOC(=O)CC(=O)CSc1nc2c(cc1C#N)CCCCC2,?,50µM,0,7.9µM,0,24µM
O=C1CCC2(CC1)NC(=O)N(c1ccccc1)N2,?,0[11.4 µM],0,7.1µM,0,0
Cc1sc2nc(SCC(=O)N(CCO)CCO)nc(N)c2c1C,0,0,0,0,0,?
CC1CCN(c2ccc(C(=O)Nc3ccc4c(c3)OCO4)cc2[N+](=O)[O-])CC1,0,?,?,?,?,0
COc1cccc(NC(=O)C(OC(=O)c2cnc(C)cn2)c2ccccc2)c1 (stereo not drawn),?,0,0,45µM,0,0
Nc1nnc(SCC(=O)OCC(=O)c2ccccc2)s1,0,0,0,0,0,0
CCOC(=O)N1CCN(C(=O)COc2ccc(Cl)c(C)c2)CC1,0,0,0,-,0,0
Cc1cnc(C(=O)N2CCCC(C(=O)c3ccc(Cl)cc3C)C2)cn1 (stereo not drawn),0,0[11.4 µM],0,0,0,27µM
CCNC(=S)Nc1cccc([N+](=O)[O-])c1,-,-,0,?,-,-
Cc1ncc(-c2ccc(S(=O)(=O)Nc3cccc(Cl)c3)cc2)o1,0,-,-,-,-,-
COCc1ccc(C(=O)N2CC(=O)N(c3ccccc3C#N)CC2C)s1 (stereo not drawn),0,-,-,-,-,-
COC(=O)c1sc(N)c(C#N)c1C,4.5µM,-,-,-,-,-
O=C(/C=C/c1cccs1)NC(=S)NNC(=O)Cc1cccs1,0,0,0,4.47µM,0,0
CC(C)N1CC(O)=C(c2nc3ccccc3c(=O)[nH]2)C1=N,0,0,0,0,0,0
Cc1cc(C)n2c(Nc3ccc4c(c3)OCCO4)c(CCc3ccccc3)nc2n1,0,-,-,-,-,0
CC(=O)c1cccc(NC(=O)CSCc2c(Cl)cccc2Cl)c1,0,-,-,-,-,-
COc1ccc(/C=C2\N=C(c3ccccc3Br)NC2=O)cc1OC,0,-,-,-,-,-
CCSC1(SCC)N=C(N)C2(C#N)C(c3ccc(OC)c(OC)c3OC)C12C#N (stereo not drawn),0,0,0,?,0,13µM
O=C(CCCc1ccccc1)N1CCC2(CC1)CC(OCC1CC1)CCO2 (stereo not drawn),0,-,-,-,-,-
NS(=O)(=O)c1ccc(Nc2nc(-c3ccc4ccccc4c3)cs2)cc1,?,?,0,35µM,0,0
Cc1ccc(C(=O)CCS(=O)(=O)c2ccc(F)cc2)cc1,?,0,0,31.6µM,0,9.47µM
CC(C)C1=CC(=Nc2ccc(S(N)(=O)=O)cc2)C=C(C(C)C)C1=O,0,56.2µM,44.7µM,-,?,0
COc1cc([N+](=O)[O-])cc(/C=N/NC(=O)c2cncc(Br)c2)c1O,?,20µM,10µM,-,0,0
CN1C(=O)C(O)(CC(=O)/C=C/c2ccco2)c2cc(Br)ccc21 (stereo not drawn),0,0,0,35.5µM,0,?
